Assay results as given in PubChem BioAssay AID1159580 (chemical genetic matrix, 2015).
About 2,000 (36%) of roughly 5,500 compounds were called active. Inconclusive results (about 18%) are left out. Cut-off read from the data, not from the text of the source: active = normalized growth mostly below about 0.91 (no sharp cut-off); inconclusive = no clear call, values can overlap the other calls; inactive = mostly above about 0.92. The list shows a part of the results.

Assay: chemical genetic growth profiling, strain panel (AID 1159580);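 note: tested at 20 µM; growth read once vehicle control cultures reached saturation at 30 °C; 1 = growth at the plate median or of vehicle wells; lower values mean less growth of the strain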
Details: S. cerevisiae deletion strains, growth OD

Measured: normalized growth

COCCCCC(=NOCCN)c1ccc(C(F)(F)F)cc1
inactive: locus YAL040C, strain CLN3, hits give low values 0.994 | locus YCL061C, strain MRC1 (second series), hits give low values 0.997 | locus YDR363W, strain ESC2, hits give low values 0.975 | locus YER002W, strain NOP16, hits give low values 1 | locus YJR075W, strain HOC1, hits give low values 0.992 | locus YNL153C, strain GIM3, hits give low values 1.02 | locus YNL175C, strain NOP13, hits give low values 1.01 | locus YNL197C, strain WHI3, hits give low values 1 | locus YNL224C, strain SQS1, hits give low values 1.02 | locus YNL322C, strain KRE1, hits give low values 0.988 | locus YOR083W, strain WHI5 (second series), hits give low values 0.993
